# Assay outcomes (PubChem BioAssay)
# TRPV1 ag: human TRPV1 agonism. Q8NER1. AID 540275. 320,000 tested, 0.19% active. TRPV1-expressing cells, Fluo-8 calcium influx, agonist mode. activation, % at 8.33 µM; in the data active = activation above about 80%; inconclusive = between about 30% and that limit; note: 0% is about no effect
#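 TRPV1-expressing cells were cultured overnight at 35.5C and loaded with Fluo-8 calcium dye for 40 to 90 min at room temperature. After a 10 s baseline, compound was added and calcium influx was read kinetically for 3 min (ex 480/em 520 nm).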
# Gal4-VP16 FLuc: Gal4-VP16 reporter inhibition counter-screen; Drosophila S2 Gal4-VP16 UAS-luciferase, luminescence, 20 h; Potency, µM (highest dose often 53.6 µM), for the others: at the highest dose activity, negative = inhibition, most hits filed as inhibitors; 310,000 tested, 3.5% active;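 note: Gal4-VP16 expression switched on by copper sulfate through the metallothionein promoter; potency is the fitted concentration of half-maximal effect; % is set by controls: 0 for no effect and ±100 for the full control effect; nearly all actives have a fitted effect of over 50% in size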
# uPA surface inh: inhibitors of cell surface uPA generation. cell surface uPA generation assay, qHTS. Potency, µM (titrated, usually from 38.3 µM), for the others: at the top dose activity change, negative = inhibition, actives largely listed as inhibitors. 330,000 tested, 0.31% active; active = well fitted inhibition curve with a large enough effect; inconclusive = small, poorly fitted or top-dose-only effect; inactive = no such curve, though single readings can be large or run the other way; tested in mouse RAW 264.7 cells; note: potency is the fitted concentration of half-maximal effect; % is set by controls: 0 for no effect and ±100 for the full control effect; nearly all actives have a fitted effect of over 55% in size
# RORg inh: ROR gamma (mouse) transcription inhibition; P51450; Potency, µM (titrated, usually from 53.6 µM), inactives show at the highest dose activity change, negative = inhibition, most hits filed as inhibitors; Drosophila S2 Gal4-RORgamma UAS-luciferase reporter, 20 h; AID 2551; 310,000 tested, 5.4% active; note: potency is the fitted concentration of half-maximal effect; % is set by controls: 0 for no effect and ±100 for the full control effect; nearly all actives have a fitted effect of over 60% in size
# Target sequence (P51450 whole entry, looked up, the tested form may be a part): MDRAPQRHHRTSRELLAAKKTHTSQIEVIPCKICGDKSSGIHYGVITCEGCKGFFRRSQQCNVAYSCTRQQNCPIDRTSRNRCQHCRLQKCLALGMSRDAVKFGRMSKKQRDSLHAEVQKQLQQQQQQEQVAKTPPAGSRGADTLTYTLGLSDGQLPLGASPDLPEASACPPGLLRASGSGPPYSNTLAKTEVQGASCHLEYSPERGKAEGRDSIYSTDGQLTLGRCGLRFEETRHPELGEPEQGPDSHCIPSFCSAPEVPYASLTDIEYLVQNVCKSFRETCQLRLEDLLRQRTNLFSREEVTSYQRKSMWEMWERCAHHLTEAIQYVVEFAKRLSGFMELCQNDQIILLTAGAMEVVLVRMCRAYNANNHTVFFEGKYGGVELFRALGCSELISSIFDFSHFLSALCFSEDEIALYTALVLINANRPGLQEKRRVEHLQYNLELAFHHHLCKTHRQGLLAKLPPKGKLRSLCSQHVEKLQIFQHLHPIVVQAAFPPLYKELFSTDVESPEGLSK
#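 Using a luciferase readout, inhibitors were identified by reduced reporter activity in Drosophila cells coexpressing a copper-inducible Gal4–ROR gamma fusion and UAS-driven Photinus luciferase, incubated 20 hr after 700 uM copper sulfate.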
# TRPV1 potentiator: potentiators of human vanilloid receptor 1 (TRPV1). Q8NER1. TRPV1-expressing cells, Fluo-8 calcium influx, capsaicin EC20 potentiation. potentiation, % at 8.33 µM. 320,000 tested, 0.02% active; in the data active = potentiation above about 80%; inconclusive = between about 30% and that limit; note: 0% is about no effect
#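 Cells expressing TRPV1 were dye-loaded with Fluo-8 and read kinetically: 10 s baseline, 3 min after compound (agonist portion), then 2 min after EC20 capsaicin (allosteric enhancer portion). Calcium-bound dye fluorescence at 480/520 nm.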
# * = called active by the depositor; i = inactive; ? = inconclusive; . = no result shown; [ ] = remark or other dose. Hits are enriched below; roughly 5.8% of the tested compounds scored in any of these assays. Unless noted, calls come from the whole dose curve; as a rule, active = well fitted curve in the direction sought with a large enough effect; inconclusive = small, poorly fitted or top-dose-only effect, or another doubt; inactive = no such curve, though single readings can be large; an effect the other way counts as inactive or inconclusive.
SMILES,TRPV1 ag,Gal4-VP16 FLuc,uPA surface inh,RORg inh,TRPV1 potentiator
CCC(=O)N1CCN(c2ccc(NC(=S)NC(=O)c3cccc([N+](=O)[O-])c3)cc2)CC1,1.5,?,-3.6%,?,-33.9
COC(=O)c1nnc(C(=O)NCc2ccccc2)c2[nH]c3ccccc3c12,.,-3.1%,.,-14.4%,.
Cc1[nH]n(C(N)=S)c(=O)c1N=Nc1ccc2ccccc2c1,2.9,3.98µM*,-3.5%,1µM*,12.5
Cc1ccsc1C(=O)N1CCC(CO)(Cc2ccccc2)CC1,1.9,?,0.7%,10µM*,3.1
Cn1cccc1-c1cc(C(=O)N/N=C/c2cc(Br)ccc2O)[nH]n1,-1.4,10µM*,-9.2%,7.08µM*,13.4
COc1cc2c(cc1OC)C(c1ccc(-c3ccccc3Cl)o1)=NCC2,6.1,11.2µM*,.,11.2µM*,-8.0
O=C(Oc1ccccc1)N1CCC[C@@]2(CCN(c3ccccc3)C2)C1,.,-1.9%,.,25.8%,.
COc1ccc(/C=C/C(=O)OCC(=O)NCCNC(=O)COC(=O)/C=C/c2ccc(OC)cc2)cc1,0.5,1.8%,12.3%,3.5%,9.0
COC(=O)CN1C(=O)[C@@H]2[C@H](C1=O)[C@@H]1CC(C(=O)OC)=C[C@@H](C(=O)OC)C3C1=C(C(=O)[C@@]3(C)NC(=O)c1ccccc1)[C@@H]2C (stereo partly specified),.,-18.5%,.,-16.2%,.
CCN(CC)c1ccc(-c2n[nH]c(=S)n2-c2ccccc2C)cc1,-6.9,-13.7%,-22.7%,?,3.2
O=C(Nc1nnc(-c2cccs2)o1)c1ccc(S(=O)(=O)N2CCOCC2)cc1,0.3,1.58µM*,3.5%,0.708µM*,4.9
S=c1[nH]nc(COc2ccccc2)n1/N=C/c1cccnc1,3.7,?,-0.9%,-56.0%,3.5
O=C(CN1C(=O)/C(=C/c2cccc(Br)c2)SC1=S)NCCCN1CCOCC1,3.9,-2.3%,-14.8%,-1.7%,-2.2
O=C1C(SCCO)=C(SCCO)C(=O)c2ccccc21,7.0,0.794µM*,-100.5%,0.631µM*,3.7
Cc1ccc2ccc3c(c2n1)NS(=O)(=O)c1ccc(C(F)(F)F)cc1-3,5.9,.,.,.,4.2
COC(=O)Cc1ccc(NC(=S)NCc2ccccc2OC)cc1,5.8,25.1µM*,0.3%,8.91µM*,-7.9
CCOc1ccc(-n2ccnc2SCC(=O)Nc2nnc(CC)s2)cc1,-2.6,3.7%,-8.0%,10µM*,-1.1
Nc1nonc1C(=O)N/N=C/c1cc2c(cc1Br)OCO2,15.9,-12.3%,-1.2%,-10.2%,14.6
CCOC(=O)N/N=C\C=C\c1ccc2c(c1)OCO2,25.0,7.4%,-1.2%,24.4%,-14.7
COC(=O)NC(/C(C(=O)OC)=C(\C)NCc1ccccc1)c1ccc2ccccc2c1 (stereo unspecified),.,4.0%[10 µM],.,17.3%[10 µM],.
CCn1cc(C(=O)NC2CCCc3c2cnn3-c2cccc(C)c2C)cn1 (stereo unspecified),15.1,1.26µM*,.,-7.1%,-9.1
CC1=CN2C(=N)/C(=C/c3ccc([N+](=O)[O-])o3)C(=O)N=C2S1,3.7,5.01µM*,-5.5%,11.2µM*,6.8
CN(C)c1ccc(-c2cncnc2Nc2ccc(F)cc2)cc1,.,?,.,-15.9%,.
CCN(CC)CCn1c2c(c(SCC(=O)Nc3ccccc3Cl)nc1=O)CCCC2,1.9,.,1.3%,.,6.2
CC(C)COc1ccc(C(=O)N/N=C/c2ccoc2)cc1,?,14.1µM*,?,17.8µM*,-14.9
SMILES,TRPV1 ag,Gal4-VP16 FLuc,uPA surface inh,RORg inh,TRPV1 potentiator
Cc1nn(-c2ccccc2)c2c1C1(C(=O)N(C)c3ccccc31)C(C#N)=C(N)O2 (stereo unspecified),0.3,?,-1.2%,11.2µM*,1.0
CN(Cc1ccccc1)C(=S)NC(=O)c1ccc(-c2ccccc2)cc1,-6.1,0.0891µM*,-3.7%,0.282µM*,11.5
CC(=O)c1cccc(NS(=O)(=O)c2ccc(N/C=C/C(=O)c3ccc(F)cc3)cc2)c1,-6.4,4.47µM*,?,?,0.2
N#Cc1c(SCC(=O)O)nc(-c2ccccc2)c2c1CCCC2,1.8,-2.0%,1.1%,-5.7%,-3.4
O=C(C1CCN(S(=O)(=O)c2ccccc2F)CC1)N1CCN(Cc2ccc3c(c2)OCO3)CC1,0.7,.,-7.4%,.,-11.3
O=C(Nc1cccc(S(=O)(=O)Nc2ccc(Cl)cc2)c1)c1ccc(Cl)nc1,0.8,3.16µM*,5.01µM*,?,-1.7
O=C1OC(c2ccccc2)=C/C1=C/N1CCCCC1,80.9*,-9.0%,-20.9%,-10.6%,-3.2
Cc1cccc2cc3c(NC(=O)c4ccccn4)nn(C)c3nc12,?,3.98µM*,8.8%,2µM*,-3.5
NC(=O)CC(NC(=O)c1ccccc1)c1ccc(N2CCN(c3ccc(F)cc3)CC2)c([N+](=O)[O-])c1 (stereo unspecified),-4.3,22.4µM*,-10.7%,12.9%,-5.5
Oc1ccc(Nc2nc3ccccc3nc2Nc2ccc(O)cc2)cc1,-3.6,?,-9.5%,15.8µM*,21.8
CN(C)c1nc(N)nc(CSc2nnnn2C)n1,1.1,9.4%,1.1%,27.9%,-2.0
CC1CN(C2CCCCC2)C(=S)N(c2ccccc2)C1=O (stereo unspecified),.,.,2.8%,.,.
O=C(CN1CCN(Cc2ccccc2Cl)CC1)N/N=C/c1ccccn1,9.1,6.3%,-8.6%,-30.9%,-3.5
COC(=O)c1c(NC(=O)/C=C/C(=O)O)sc(C)c1-c1ccc(C)c(C)c1,-5.2,-4.8%,-11.2%,4.47µM*,5.9
CN(C(=O)Cc1ccccc1OC(=O)c1ccccc1)c1ccccc1I,.,-5.0%,.,-10.3%,.
COc1ccccc1CNc1cc(-c2ccoc2)ncn1,.,23.7%,.,-6.3%,.
CS(=O)(=O)c1ccc(C(=O)OCc2nnc(-c3ccccc3)o2)cc1[N+](=O)[O-],-0.9,12.6µM*,-12.3%,15.8µM*,0.4
COc1cccc(OC)c1C(=O)NCCc1ccccc1,.,.,2.0%,.,.
CC1=CC2C(C)(C)CC(=O)C[C@]2(C)CC1COc1ccc2c(c1)CC(=O)C=C2 (stereo partly specified),.,-13.4%,.,-2.1%,.
CC1CCN(C(=O)C2CCC(C)(C(=O)O)C2(C)C)CC1 (stereo unspecified),-2.8,-9.4%,1.7%,-26.3%,1.0
Cc1nn2c(N3CCCC3)cc(C(C)C)nc2c1-c1ccccc1,1.2,-1.5%,-1.4%,14.1µM*,-19.4
S=C(Nc1cc(Cl)cc(Cl)c1)N1CCN(c2ccccn2)CC1,-2.1,-22.0%,-5.6%,11.2µM*,6.8
COc1ccc(O)c(/C=N/NC(=O)c2ccc(OCc3cccc(Br)c3)cc2)c1,0.2,4.47µM*,-2.9%,5.01µM*,4.6
Cc1ccc(OCC(=O)NC(=S)Nc2ccc(Br)c(C)n2)cc1,-1.2,-11.1%,8.7%,2.51µM*,4.9
COc1cc(C[C@H]2C(=O)OC[C@@H]2Cc2ccc(OC)c(OC)c2)ccc1O,.,1.12µM*,.,6.31µM*,.
SMILES,TRPV1 ag,Gal4-VP16 FLuc,uPA surface inh,RORg inh,TRPV1 potentiator
O=C(N/N=C/c1ccc(O)cc1O)C1CC1,.,.,-11.6%,.,.
COc1cc(S(=O)(=O)NCc2ccncc2)ccc1Br,3.2,7.08µM*,1.1%,27.5%,-2.1
COc1ccc2nc(NC(=S)NC(=O)c3ccco3)sc2c1,-0.4,?,?,1.12µM*,4.8
Cc1cc(NC(=O)/C=C/c2cccc(Cl)c2)n(-c2nc3ccccc3[nH]2)n1,-1.8,?,0.7%,?,-8.6
COc1ccc(NC(=S)Nc2cc(C)cc(C)n2)cc1OC,-6.1,?,2.6%,46.2%,23.9
COc1ccc2c(c1)OC1=C(C(=O)CCC1)C2C1=C(O)CCCC1=O (stereo unspecified),-0.5,9.8%,-1.8%,11.2µM*,-1.2
